From PubChem BioAssay AID651814 (National Center for Advancing Translational Sciences (NCATS), 2012)
Hit rate of the full screen: of about 2,100 compounds, about 590 (28%) were called active. Inconclusive results (about 42%) are left out. Some of the results follow. A number with no mark means an inactive call. Calls follow the shape of the dose curve; as a rule, active = well fitted inhibition curve with a large enough effect; inconclusive = small, poorly fitted or top-dose-only effect; inactive = flat fitted curve, though single readings scatter.

biological target: DNA dC->dU-editing enzyme APOBEC-3F (Homo sapiens) (UniProt Q8IUX4); test: qHTS for inhibitors of Vif-A3F interactions: Cherry picks; settings: HeLa A3F-eYFP + Vif (tagged APOBEC3F with the HIV-1 protein that degrades it), eYFP fluorescence, 24 h; also: nearly all actives have a fitted effect of over 70% in size;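 as to max response: % of control where 0% means no effect; active compounds raise eYFP fluorescence by blocking Vif-driven A3F loss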
Sequence (Q8IUX4 whole entry, looked up): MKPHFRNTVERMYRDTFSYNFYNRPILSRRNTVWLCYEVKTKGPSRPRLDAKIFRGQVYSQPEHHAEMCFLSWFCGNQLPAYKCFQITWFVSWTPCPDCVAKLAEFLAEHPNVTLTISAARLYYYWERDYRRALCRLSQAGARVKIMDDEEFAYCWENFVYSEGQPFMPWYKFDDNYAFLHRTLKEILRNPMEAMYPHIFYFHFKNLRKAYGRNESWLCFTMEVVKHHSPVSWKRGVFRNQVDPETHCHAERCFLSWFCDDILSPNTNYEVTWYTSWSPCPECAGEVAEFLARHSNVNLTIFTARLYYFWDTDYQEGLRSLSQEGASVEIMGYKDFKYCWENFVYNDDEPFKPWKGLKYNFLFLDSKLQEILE
Outline: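 HeLa cells stably expressing A3F-eYFP plus Vif, cultured overnight, then exposed to compounds at several concentrations for 24 h at 37 deg C. Reduced Vif-driven degradation read as rising eYFP fluorescence (488 nm ex/500-530 nm em) by laser-scanning cytometry; MG132 as positive control.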
Potency is read from the fitted curve at half-maximal effect.

Q: With Cc1cc(/C=C/c2ccnc3ccccc23)ccc1N(C)C as the compound, how does the Potency read?
A: 8.2 µM (active)

Q: With CC(=O)Nc1ccc2c(c1)Cc1ccc(Cl)cc1-2 as the compound, how does the max response read?
A: -9.88%

Q: For OCCCn1c(C2CCCN2c2nc(-c3ccc(Cl)cc3)cs2)nc2cc(Cl)c(Cl)cc21 (stereo not given), which max response is on record?
A: -3.45%

Q: For COc1cc(/C=C2\COC/C(=C\c3ccc(O)c(OC)c3)C2=O)ccc1O, which Potency is on record?
A: 14 µM (active)

Q: With Nc1nc(-c2cc(O)ccc2[N+](=O)[O-])cc(-c2ccccc2)c1[N+](=O)[O-] as the compound, how does the Potency read?
A: 12.5 µM (active)

Q: For Cc1cc(/C=C/c2ccnc3ccccc23)ccc1N, which Potency is on record?
A: 14.6 µM (active)

Q: How did the Potency turn out when O=C1c2ccccc2C(=O)c2c(/C=C/N3CCCCC3)ccnc21 was run?
A: 20.6 µM (active)

Q: With CCOc1ccc(NC(=O)/C(C#N)=C/c2ccc(N3CCCC3)c(C)c2)cc1 as the compound, how does the Potency read?
A: 1.03 µM (active)

Q: Which max response does the source give for N#C/C=C/N1CCN(C(=O)c2ccco2)CC1 here?
A: 0.169%

Q: How did the Potency turn out when CCN1/C(=C/c2cc[n+](C)cc2)C=Cc2cc(C)ccc21 was run?
A: 11.6 µM (active)

Q: For CN(C)c1ccc(/C=C/c2ccnc3ccccc23)cc1N, which max response is on record?
A: -19.7%

Q: How did the max response turn out when CCn1c(CNC(=O)c2cc(OC)c(OC)c(OC)c2)cc2cc(C)ccc21 was run?
A: 2.52%

Q: For COC(=O)c1sccc1NC(=S)Nc1cc(C)cc(C)c1, which max response is on record?
A: -0.135%

Q: With CC(C)(C)c1ccc(OCC(=O)Nc2ccc3c4c(cccc24)C(=O)NC3=O)cc1 as the compound, how does the max response read?
A: 5.82%

Q: Which max response does the source give for COc1ccc(NC(=O)c2oc3ccc(S(=O)(=O)N4CCOCC4)cc3c2C)cc1 here?
A: -0.455%

Q: How did the Potency turn out when Cc1ccc(/C=C/c2ccc(N(C)C)cc2)[n+](C)c1 was run?
A: 8.86 µM (active)

Q: For N#C/C(=C\c1ccc(N2CCCCC2)o1)C(N)=O, which Potency is on record?
A: 15.8 µM (active)

Q: Which Potency does the source give for O=C(C[n+]1cccc2cc(Cl)ccc21)c1ccc(I)cc1 here?
A: 20.6 µM (active)

Q: With COc1cc(Cl)c(C)cc1NC(=O)CN1CCN(C(=O)C2CC2)CC1 as the compound, how does the max response read?
A: -14.7%

Q: CC(C)(C)c1ccc(Oc2ccc(NC(=O)c3ccccc3C(=O)O)cn2)cc1 was tested. Which max response did it give?
A: 1.93%

Q: Which Potency does the source give for Cc1cccc(NC(=O)/C=C/c2ccc([N+](=O)[O-])s2)c1 here?
A: 3.26 µM (active)

Q: Which max response does the source give for CCOC(=O)N1CCC(Nc2nc3ccccc3n3nnnc23)CC1 here?
A: -9.96%

Q: Which Potency does the source give for CN(C)c1ccc(/C=C2\C(=N)N3N=C(CC(=O)N4CCCCC4)SC3=NC2=O)cc1 here?
A: 16.4 µM (active)

Q: Which Potency does the source give for N#C/C(=C\c1ccc(-c2ccc(F)cc2F)o1)c1nc2ccccc2[nH]1 here?
A: 20.6 µM (active)

Q: With CCN(CC)c1nc2cc(OC)ccc2cc1C#N as the compound, how does the max response read?
A: -15.5%

Q: With Cc1ccc(C2=NN(C(=O)c3cccs3)C(c3ccccc3O)C2)cc1 (stereo not given) as the compound, how does the max response read?
A: -0.929%

Q: With CN(C)c1ccc(/C=C/c2ccnc3c(Cl)ccc(Cl)c23)cc1 as the compound, how does the Potency read?
A: 6.51 µM (active)

Q: Which Potency does the source give for CC(C)OC(=O)c1cc(C(=O)c2cc(F)ccc2O)coc1=N here?
A: 23.1 µM (active)

Q: With CCCCCCc1cc2cc(-c3nnc(-c4ccccc4OC)o3)c(=O)oc2cc1O as the compound, how does the Potency read?
A: 2.8 µM (active)

Q: Which max response does the source give for O=C(COc1ccccc1)NC(=S)Nc1cccc2c(O)cccc12 here?
A: -15.7%

Q: With CC(C)c1ccc(NC(=O)Nc2cnccn2)cc1 as the compound, how does the max response read?
A: -23.5%

Q: Cc1ccc2c(c1C)NC(=O)CC(c1ccccc1O)=N2 was tested. Which max response did it give?
A: 0.01%

Q: Which max response does the source give for O=C(Nc1ccc(Cl)cc1)Nc1ccon1 here?
A: -9.41%

Q: With Cc1sc2ncn(CC(=O)NCc3ccccc3)c(=O)c2c1C as the compound, how does the max response read?
A: -23.3%

Q: Which Potency does the source give for CCN(CCCN(C)C)c1ccc(/C=C/c2ccnc3ccccc23)cc1 here?
A: 18.4 µM (active)

Q: Which Potency does the source give for N#Cc1c(C(F)(F)F)cc(-c2cccs2)nc1SCC(=O)Nc1cccc(C(F)(F)F)c1 here?
A: 18.4 µM (active)

Q: Which Potency does the source give for Cc1cccc2cc3c(N)c(C(=O)Nc4ccc(N5CCOCC5)cc4)sc3nc12 here?
A: 11.2 µM (active)

Q: How did the Potency turn out when COc1cc(OC)c(/C=C/c2ccnc3ccccc23)c(OC)c1 was run?
A: 14.6 µM (active)

Q: How did the max response turn out when COc1ccc(/C=C/C=C2\NC(=S)NC2=O)cc1 was run?
A: -26%

Q: For N#C/C(=C/c1ccc(N2CCCCCC2)o1)c1ccc(Cl)cc1, which Potency is on record?
A: 3.66 µM (active)

Q: How did the max response turn out when O=C(Nc1nnc(-c2ccc3c(c2)CCCC3)o1)c1c(F)cccc1F was run?
A: 0.764%

Q: CCN(c1ccc(NC(=O)CCc2nc3sc4c(c3c(=O)[nH]2)CCCC4)cc1)C(C)C was tested. Which max response did it give?
A: -16.9%

Q: How did the max response turn out when O=C1c2ccccc2-c2nc3ccccc3cc21 was run?
A: -23.6%

Q: With CCCCOc1ccc(-c2cc(C(F)(F)F)c(C#N)c(SCC(=O)O)n2)cc1 as the compound, how does the Potency read?
A: 18.4 µM (active)

Q: For O=C(Cn1ncc(Cl)c(Cl)c1=O)NCC1CCCCC1, which Potency is on record?
A: 15.8 µM (active)

Q: Cc1ccc(-c2cn3nc(-c4ccccc4)c(-c4ccccc4)nc3n2)cc1 was tested. Which Potency did it give?
A: 18.4 µM (active)

Q: How did the Potency turn out when O=C1Nc2ccc(Br)cc2C12NNc1ccccc1O2 (stereo not given) was run?
A: 14 µM (active)

Q: Which Potency does the source give for Cc1cc(C)cc(NC(=O)/C=C/c2ccc([N+](=O)[O-])s2)c1 here?
A: 10.3 µM (active)

Q: How did the Potency turn out when CCc1ccc(NC(=O)/C(C#N)=C/c2cc3ccc(C)cc3nc2N2CCOCC2)cc1 was run?
A: 14.6 µM (active)

Q: With Cc1cc(C)cc(NC(=O)Cn2cc(C(=O)C3CCCCC3)c3ccccc32)c1 as the compound, how does the Potency read?
A: 18.4 µM (active)

Q: Which max response does the source give for COc1ccccc1/C=C/C=N/n1c(-c2ccc(C)cc2)n[nH]c1=S here?
A: -22%

Q: With Nc1c(C(=O)C2CC2)sc2nc(-c3cccs3)cc(C(F)(F)F)c12 as the compound, how does the Potency read?
A: 1.64 µM (active)

Q: For Cc1ccc(-c2nc3ncccc3o2)cc1NC(=O)c1ccc([N+](=O)[O-])o1, which max response is on record?
A: -17.2%

Q: With Cc1nc2cc(NC(=O)CSc3nc4c(C)cccc4cc3C#N)ccc2s1 as the compound, how does the Potency read?
A: 11.6 µM (active)

Q: With CN1/C(=C\C=C2/SC(=S)NC2=O)C(C)(C)c2ccccc21 as the compound, how does the Potency read?
A: 4.44 µM (active)

Q: With CCNc1ccc(Br)cc(C(=O)/C=C/c2ccc3c(c2)OCO3)c1=O as the compound, how does the Potency read?
A: 18.4 µM (active)

Q: How did the Potency turn out when COc1ccc(OC)c(NC(=O)c2sc3nc(Cc4ccccc4)cc(C(F)(F)F)c3c2N)c1 was run?
A: 8.2 µM (active)

Q: With CC(C)CC[n+]1ccccc1/C=C/c1ccc(N(C)C)cc1 as the compound, how does the Potency read?
A: 20.6 µM (active)

Q: CCOC(=O)c1c(CC(C)C)csc1/N=C/C1C(=O)CCCC1=O was tested. Which max response did it give?
A: -3.21%

Q: CCC(C)Sc1cccc(-c2nc3cc(C)ccn3c2NC2CCCCC2)c1 (stereo not given) was tested. Which max response did it give?
A: -1.04%

Q: Which max response does the source give for COc1ccc(CN(C(C)=O)c2cccc(C)c2C)cc1 here?
A: -29.4%

Q: With CN(C)c1ccc(/C=C2\SC(=S)N(Nc3ncc(C(F)(F)F)cc3Cl)C2=O)cc1 as the compound, how does the Potency read?
A: 5.8 µM (active)

Q: How did the Potency turn out when CC[n+]1cc(C)ccc1/C=C/c1ccc(N(C)C)cc1 was run?
A: 8.86 µM (active)

Q: How did the Potency turn out when Cc1nc(C)c(C(=O)OCC(=O)Nc2ccccc2SCC#N)s1 was run?
A: 15.8 µM (active)

Q: CC1C/C(=C/c2cccs2)C(=O)/C(=C/c2cccs2)C1 (stereo not given) was tested. Which max response did it give?
A: -0.33%

Q: For O=C1/C(=C/c2ccc(O)cc2)SC(=S)N1Cc1cccnc1, which max response is on record?
A: -10.2%

Q: Which max response does the source give for Cc1ccc2oc(/N=C(\N)NC(=O)C(C)(C)C)nc2c1 here?
A: -3.74%

Q: COc1ccc(/C=C(/C(=O)c2cccs2)N2C=CC=CC2=C(C#N)C#N)cc1 was tested. Which max response did it give?
A: -25.3%

Q: Which max response does the source give for CC(=O)Oc1ccc(N2C(=O)c3cccc4c([N+](=O)[O-])ccc(c34)C2=O)cc1 here?
A: -15.1%

Q: For Cc1ccc(-n2nc3c(SCCN4CCOCC4)nnc(C)c3c2C)cc1, which max response is on record?
A: -16.8%

Q: With CC(C)n1cnc2c(NCc3ccccc3)cc(N[C@H](C)CO)cc21 as the compound, how does the Potency read?
A: 12.5 µM (active)

Q: For CCOc1ncccc1C(=O)NCc1ccc(OC)cc1, which max response is on record?
A: -24.5%

Q: How did the Potency turn out when Cc1ccc(C(=O)NCCn2c(N)c(C#N)c3nc4ccccc4nc32)cc1 was run?
A: 23.1 µM (active)

Q: Cc1ccc(N=C2NC(=O)/C(=C/c3cn(C)c4ccccc34)S2)cc1C was tested. Which Potency did it give?
A: 17.7 µM (active)

Q: CCOc1ccc(N(C)c2ccc(/C=C3/SC(=S)NC3=O)cc2)cc1 was tested. Which Potency did it give?
A: 15.8 µM (active)

Q: Which max response does the source give for Cc1ccc(-n2c(O)c(/C=C3/C(c4ccccc4)=Nc4ccccc43)c(=O)[nH]c2=O)cc1 here?
A: -12.3%

Q: CCn1cc(/C=C/c2cc[n+](C)cc2)c2ccccc21 was tested. Which Potency did it give?
A: 0.79 µM (active)

Q: With ClCc1nc2ccccc2n1Cc1ccccc1 as the compound, how does the Potency read?
A: 18.4 µM (active)

Q: For CCOC(=O)Cc1csc(NC(=O)c2sc3nc4c(C)cc(C)cc4cc3c2N)n1, which Potency is on record?
A: 20.6 µM (active)

Q: How did the Potency turn out when Cc1cccc2[nH]cc(/C=C3/C=Nc4ccccc43)c12 was run?
A: 23.1 µM (active)

Q: COc1ccc(-c2cnc3c(NC=O)cc(-c4ccoc4)cn23)cc1OC was tested. Which Potency did it give?
A: 11.2 µM (active)

Q: CC(=O)c1cc2c(cc1NS(=O)(=O)c1ccc(C)cc1)OCCO2 was tested. Which max response did it give?
A: -26.6%

Q: With CCOC(=O)c1cnc(-n2nc(C)cc2C)nc1NNc1cc(C)nc(-c2ccccc2)n1 as the compound, how does the max response read?
A: 0.647%

Q: With Cc1ccc2nc(NS(=O)(=O)c3ccc(Cl)cc3)c(Nc3ccc(C(=O)O)cc3)nc2c1 as the compound, how does the max response read?
A: -8.36%

Q: For CCCCCCCNc1ccc(/C=C/c2ccnc3ccccc23)cc1, which Potency is on record?
A: 20.6 µM (active)

Q: O=C(O)c1ccccc1/C=N/Nc1ccc(S(=O)(=O)N2CCOCC2)cc1[N+](=O)[O-] was tested. Which max response did it give?
A: -0.875%

Q: With COC(=O)c1ccccc1NC(=O)C1CC(=O)N(c2ccc(OC)cc2)C1 (stereo not given) as the compound, how does the max response read?
A: -29%

Q: For N#Cc1ccccc1NC(=O)CSc1nc(-c2ccccc2)cc(C(F)(F)F)c1C#N, which max response is on record?
A: -28.7%

Q: How did the Potency turn out when Cc1cccc(-c2noc(-c3ccc(NCc4ccco4)c([N+](=O)[O-])c3)n2)c1 was run?
A: 14.6 µM (active)

Q: With Cc1cccc(CSc2cccc3cccnc23)c1 as the compound, how does the max response read?
A: 2.73%
